# Assay results taken from PubChem BioAssay AID1159580 (chemical genetic matrix, 2015).
# The whole screen tested about 5,500 compounds, of which about 2,000 (36%) were called active. Roughly 18% stayed inconclusive and do not appear here. This is one part of the list. A number with no mark means an inactive call. Rule as the data show it: active = normalized growth mostly below about 0.91 (no sharp cut-off); inconclusive = no clear call, values can overlap the other calls; inactive = mostly above about 0.92.
# Assay: chemical genetic growth profiling, strain panel (AID 1159580);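 also: tested at 20 µM; growth read once vehicle control cultures reached saturation at 30 °C; 1 = growth at the plate median or of vehicle wells; lower values mean less growth of the strain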
# Conditions: S. cerevisiae deletion strains, growth OD
compound,measurement,setting,value
CC(=O)O[C@H]1CC[C@]2(C)C3CC(=O)[C@]4(C)C(C(C)=O)=CCC4C3CC[C@H]2C1 (stereo partly drawn),normalized growth,"locus YAL021C, strain ccr4, active compounds read low",1
same,normalized growth,"locus YAL026C, strain drs2, active compounds read low",0.997
same,normalized growth,"locus YAL030W, strain snc1, active compounds read low",1
same,normalized growth,"locus YBL061C, strain skt5, active compounds read low",0.994
same,normalized growth,"locus YBR009C, strain hhf1, active compounds read low",0.996
same,normalized growth,"locus YBR021W, strain FUR4, active compounds read low",1
same,normalized growth,"locus YBR023C, strain chs3, active compounds read low",0.995
same,normalized growth,"locus YBR171W, strain sec66, active compounds read low",0.995
same,normalized growth,"locus YBR229C, strain ROT2, active compounds read low",0.997
same,normalized growth,"locus YBR231C, strain swc5, active compounds read low",1
same,normalized growth,"locus YBR279W, strain paf1, active compounds read low",0.996
same,normalized growth,"locus YCL011C, strain gbp2, active compounds read low",0.984
same,normalized growth,"locus YCL016C, strain dcc1, active compounds read low",0.992
same,normalized growth,"locus YCL029C, strain bik1, active compounds read low",0.987
same,normalized growth,"locus YCL061C, strain MRC1, active compounds read low",0.994
same,normalized growth,"locus YCL069W, strain vba3, active compounds read low",0.992
same,normalized growth,"locus YCR088W, strain abp1, active compounds read low",0.987
same,normalized growth,"locus YDL005C, strain med2, active compounds read low",0.984
same,normalized growth,"locus YDL035C, strain GPR1, active compounds read low",0.956
same,normalized growth,"locus YDL040C, strain nat1, active compounds read low",0.993
same,normalized growth,"locus YDL074C, strain BRE1, active compounds read low",0.967
same,normalized growth,"locus YDL101C, strain DUN1, active compounds read low",1
same,normalized growth,"locus YDL185W, strain tfp1, active compounds read low",1.02
same,normalized growth,"locus YDL192W, strain arf1, active compounds read low",0.978
same,normalized growth,"locus YDR001C, strain nth1, active compounds read low",0.994
same,normalized growth,"locus YDR069C, strain doa4, active compounds read low",1.02
same,normalized growth,"locus YDR101C, strain arx1, active compounds read low",0.988
same,normalized growth,"locus YDR137W, strain rgp1, active compounds read low",0.924
same,normalized growth,"locus YDR159W, strain sac3, active compounds read low",0.921
same,normalized growth,"locus YDR162C, strain NBP2, active compounds read low",0.987
same,normalized growth,"locus YDR195W, strain ref2",1
same,normalized growth,"locus YDR297W, strain sur2, active compounds read low",0.998
same,normalized growth,"locus YDR318W, strain mcm21, active compounds read low",0.988
same,normalized growth,"locus YDR334W, strain swr1, active compounds read low",1.01
same,normalized growth,"locus YDR335W, strain msn5, active compounds read low",1
same,normalized growth,"locus YDR388W, active compounds read low",0.998
same,normalized growth,"locus YDR392W, strain spt3, active compounds read low",0.628 (active)
same,normalized growth,"locus YDR502C, strain sam2, active compounds read low",0.978
same,normalized growth,"locus YEL003W, strain gim4, active compounds read low",0.996
same,normalized growth,"locus YEL037C, strain rad23, active compounds read low",1.01
same,normalized growth,"locus YEL061C, strain CIN8 (second series), active compounds read low",1
same,normalized growth,"locus YEL061C, strain CIN8, active compounds read low",0.993
same,normalized growth,"locus YER015W, strain faa2, active compounds read low",1
same,normalized growth,"locus YER016W, strain bim1, active compounds read low",0.994
same,normalized growth,"locus YER110C, active compounds read low",1.01
same,normalized growth,"locus YER111C, strain swi4, active compounds read low",1.01
same,normalized growth,"locus YER155C, strain BEM2 (second series), active compounds read low",0.963
same,normalized growth,"locus YER155C, strain BEM2, active compounds read low",0.983
same,normalized growth,"locus YER167W, strain BCK2, active compounds read low",0.982
same,normalized growth,"locus YFR010W, strain ubp6, active compounds read low",1
same,normalized growth,"locus YGL078C, strain dbp3, active compounds read low",1.01
same,normalized growth,"locus YGL086W, strain mad1, active compounds read low",0.968
same,normalized growth,"locus YGL167C, strain pmr1, active compounds read low",0.985
same,normalized growth,"locus YGL173C, strain kem1, active compounds read low",0.995
same,normalized growth,"locus YGL227W, strain vid30, active compounds read low",0.996
same,normalized growth,"locus YGL240W, strain doc1, active compounds read low",1.01
same,normalized growth,"locus YGL248W, strain PDE1, active compounds read low",0.99
same,normalized growth,"locus YGL253W, strain hxk2, active compounds read low",0.982
same,normalized growth,"locus YGR078C, strain PAC10, active compounds read low",0.983
same,normalized growth,"locus YGR135W, strain pre9, active compounds read low",1.01
same,normalized growth,"locus YGR229C, strain SMI1, active compounds read low",0.995
same,normalized growth,"locus YGR252W, strain gcn5, active compounds read low",1.05
same,normalized growth,"locus YHR013C, strain ard1, active compounds read low",0.934
same,normalized growth,"locus YHR027C, strain rpn1, active compounds read low",0.988
same,normalized growth,"locus YHR079C, strain IRE1 (second series), active compounds read low",0.997
same,normalized growth,"locus YHR094C, strain hxt1, active compounds read low",1
same,normalized growth,"locus YHR129C, strain ARP1, active compounds read low",0.982
same,normalized growth,"locus YHR142W, strain chs7, active compounds read low",0.972
same,normalized growth,"locus YHR200W, strain rpn10, active compounds read low",1.01
same,normalized growth,"locus YIL066C, strain RNR3, active compounds read low",0.98
same,normalized growth,"locus YIL073C, strain SPO22, active compounds read low",1.03
same,normalized growth,"locus YIL125W, strain kgd1, active compounds read low",0.989
same,normalized growth,"locus YIR030C, strain dcg1, active compounds read low",0.998
same,normalized growth,"locus YJL092W, strain hpr5, active compounds read low",0.988
same,normalized growth,"locus YJL095W, strain BCK1 (second series), active compounds read low",0.997
same,normalized growth,"locus YJL095W, strain BCK1, active compounds read low",1.02
same,normalized growth,"locus YJL115W, strain asf1, active compounds read low",1
same,normalized growth,"locus YJL129C, strain trk1, active compounds read low",1.01
same,normalized growth,"locus YJL134W, strain LCB3, active compounds read low",0.988
same,normalized growth,"locus YJL154C, strain vps35, active compounds read low",1
same,normalized growth,"locus YJL164C, strain tpk1, active compounds read low",0.988
same,normalized growth,"locus YJL166W, strain qcr8, active compounds read low",0.991
same,normalized growth,"locus YJL168C, strain set2, active compounds read low",0.995
